Data taken from PubChem BioAssay.
Activity calls are given as the source filed them.

Assays:
[1] = tested on: PRMT1 (protein arginine N-methyltransferase 1); experiment: small molecules binding arginine methyltransferase PRMT1 – biochemical, small-molecule microarray, 635 nm fluorescence, primary screen (AID 1088); conditions: higher = more signal;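 note: binding of Prmt1 protein to compounds spotted on small-molecule microarray slides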
[2] = growth effects on S. cerevisiae YJM789 – YJM789 clinical isolate, OD600, 24 h, basal, primary screen (AID 1089); conditions: higher = more signal, called active from +8 up or from −8 down;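 note: growth of clinical yeast isolate S. cerevisiae YJM 789 seeded 1000 cells per well; test concentration not given here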
[3] = S. pombe growth modifiers, basal conditions – strain 972, OD600, 24 h, no modulator, primary screen (AID 1090);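 note: basal condition with compound alone and no growth modifier present; test concentration not given here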; conditions: S. pombe 972 growth, higher = more signal, called active from +8 up or from −8 down
[4] = budding yeast growth modifiers under rapamycin – strain BY4716, OD600, 96 h, primary screen (AID 1091); note: test concentration not given here; conditions: S. cerevisiae BY4716 + rapamycin, higher = more signal, called active from +8 up or from −8 down
[5] = target: Torsin-1A-interacting protein 2 (Homo sapiens) (UniProt Q8NFQ8); experiment: small molecules binding lysate-expressed LULL1 – cell lysate, human LULL1 lysate, 635/667 nm fluorescence, primary screen (AID 1092); conditions: small-molecule microarray, hLULL1 lysate binding, 635 nm fluorescence; higher = more signal;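 note: probe is lysate of COS7 cells overexpressing human LULL1; score merges per-feature 667 nm fluorescence with signal-to-noise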
Chain of Torsin-1A-interacting protein 2 (Homo sapiens) (Q8NFQ8 whole entry, looked up): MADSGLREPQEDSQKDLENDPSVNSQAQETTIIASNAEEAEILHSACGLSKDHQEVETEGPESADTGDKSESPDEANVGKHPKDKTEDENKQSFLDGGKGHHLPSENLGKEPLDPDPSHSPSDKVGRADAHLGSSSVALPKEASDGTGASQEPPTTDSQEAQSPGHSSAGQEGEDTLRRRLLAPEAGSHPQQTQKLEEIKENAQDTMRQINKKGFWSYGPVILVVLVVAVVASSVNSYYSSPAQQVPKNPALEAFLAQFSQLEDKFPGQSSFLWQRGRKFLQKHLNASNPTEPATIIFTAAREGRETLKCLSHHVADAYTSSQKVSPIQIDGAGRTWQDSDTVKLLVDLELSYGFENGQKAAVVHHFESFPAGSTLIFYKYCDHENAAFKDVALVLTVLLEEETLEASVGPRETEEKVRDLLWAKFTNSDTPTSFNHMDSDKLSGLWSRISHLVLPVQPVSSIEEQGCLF

[6] = optical density change of DRC41 E. coli – strain DRC41, OD650, 24 h, E. coli filamentation project, primary screen (AID 1093);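 note: MC1000 strain lacking acrAB efflux and sulA so SOS filamentation is blocked; test concentration not given here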; conditions: E. coli DRC41 growth, higher = more signal, called active from +8 up or from −8 down
[7] = probe aLefty2 binding to arrayed compounds – biochemical, biotinylated probe, 635/667 nm fluorescence, primary screen (AID 1094); conditions: small-molecule microarray, higher = more signal;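 note: score merges spot fluorescence near 667 nm with spot signal-to-noise ratio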
[8] = tested on: Noggin (protein binding on small-molecule microarray); experiment: small molecules binding Noggin protein – biochemical, 635/667 nm fluorescence, primary screen (AID 1095); conditions: 635 nm fluorescence, higher = more signal;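 note: score merges 667 nm feature fluorescence with signal to noise over triplicate slides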
[9] = target: Neurogenic locus notch homolog protein 3 (Homo sapiens) (UniProt Q9UM47); experiment: small molecules binding NOTCH3 protein – biochemical, 635/667 nm fluorescence, primary screen (AID 1096); conditions: small-molecule microarray, 635 nm fluorescence, higher = more signal
Chain of Neurogenic locus notch homolog protein 3 (Homo sapiens) (Q9UM47 whole entry, looked up): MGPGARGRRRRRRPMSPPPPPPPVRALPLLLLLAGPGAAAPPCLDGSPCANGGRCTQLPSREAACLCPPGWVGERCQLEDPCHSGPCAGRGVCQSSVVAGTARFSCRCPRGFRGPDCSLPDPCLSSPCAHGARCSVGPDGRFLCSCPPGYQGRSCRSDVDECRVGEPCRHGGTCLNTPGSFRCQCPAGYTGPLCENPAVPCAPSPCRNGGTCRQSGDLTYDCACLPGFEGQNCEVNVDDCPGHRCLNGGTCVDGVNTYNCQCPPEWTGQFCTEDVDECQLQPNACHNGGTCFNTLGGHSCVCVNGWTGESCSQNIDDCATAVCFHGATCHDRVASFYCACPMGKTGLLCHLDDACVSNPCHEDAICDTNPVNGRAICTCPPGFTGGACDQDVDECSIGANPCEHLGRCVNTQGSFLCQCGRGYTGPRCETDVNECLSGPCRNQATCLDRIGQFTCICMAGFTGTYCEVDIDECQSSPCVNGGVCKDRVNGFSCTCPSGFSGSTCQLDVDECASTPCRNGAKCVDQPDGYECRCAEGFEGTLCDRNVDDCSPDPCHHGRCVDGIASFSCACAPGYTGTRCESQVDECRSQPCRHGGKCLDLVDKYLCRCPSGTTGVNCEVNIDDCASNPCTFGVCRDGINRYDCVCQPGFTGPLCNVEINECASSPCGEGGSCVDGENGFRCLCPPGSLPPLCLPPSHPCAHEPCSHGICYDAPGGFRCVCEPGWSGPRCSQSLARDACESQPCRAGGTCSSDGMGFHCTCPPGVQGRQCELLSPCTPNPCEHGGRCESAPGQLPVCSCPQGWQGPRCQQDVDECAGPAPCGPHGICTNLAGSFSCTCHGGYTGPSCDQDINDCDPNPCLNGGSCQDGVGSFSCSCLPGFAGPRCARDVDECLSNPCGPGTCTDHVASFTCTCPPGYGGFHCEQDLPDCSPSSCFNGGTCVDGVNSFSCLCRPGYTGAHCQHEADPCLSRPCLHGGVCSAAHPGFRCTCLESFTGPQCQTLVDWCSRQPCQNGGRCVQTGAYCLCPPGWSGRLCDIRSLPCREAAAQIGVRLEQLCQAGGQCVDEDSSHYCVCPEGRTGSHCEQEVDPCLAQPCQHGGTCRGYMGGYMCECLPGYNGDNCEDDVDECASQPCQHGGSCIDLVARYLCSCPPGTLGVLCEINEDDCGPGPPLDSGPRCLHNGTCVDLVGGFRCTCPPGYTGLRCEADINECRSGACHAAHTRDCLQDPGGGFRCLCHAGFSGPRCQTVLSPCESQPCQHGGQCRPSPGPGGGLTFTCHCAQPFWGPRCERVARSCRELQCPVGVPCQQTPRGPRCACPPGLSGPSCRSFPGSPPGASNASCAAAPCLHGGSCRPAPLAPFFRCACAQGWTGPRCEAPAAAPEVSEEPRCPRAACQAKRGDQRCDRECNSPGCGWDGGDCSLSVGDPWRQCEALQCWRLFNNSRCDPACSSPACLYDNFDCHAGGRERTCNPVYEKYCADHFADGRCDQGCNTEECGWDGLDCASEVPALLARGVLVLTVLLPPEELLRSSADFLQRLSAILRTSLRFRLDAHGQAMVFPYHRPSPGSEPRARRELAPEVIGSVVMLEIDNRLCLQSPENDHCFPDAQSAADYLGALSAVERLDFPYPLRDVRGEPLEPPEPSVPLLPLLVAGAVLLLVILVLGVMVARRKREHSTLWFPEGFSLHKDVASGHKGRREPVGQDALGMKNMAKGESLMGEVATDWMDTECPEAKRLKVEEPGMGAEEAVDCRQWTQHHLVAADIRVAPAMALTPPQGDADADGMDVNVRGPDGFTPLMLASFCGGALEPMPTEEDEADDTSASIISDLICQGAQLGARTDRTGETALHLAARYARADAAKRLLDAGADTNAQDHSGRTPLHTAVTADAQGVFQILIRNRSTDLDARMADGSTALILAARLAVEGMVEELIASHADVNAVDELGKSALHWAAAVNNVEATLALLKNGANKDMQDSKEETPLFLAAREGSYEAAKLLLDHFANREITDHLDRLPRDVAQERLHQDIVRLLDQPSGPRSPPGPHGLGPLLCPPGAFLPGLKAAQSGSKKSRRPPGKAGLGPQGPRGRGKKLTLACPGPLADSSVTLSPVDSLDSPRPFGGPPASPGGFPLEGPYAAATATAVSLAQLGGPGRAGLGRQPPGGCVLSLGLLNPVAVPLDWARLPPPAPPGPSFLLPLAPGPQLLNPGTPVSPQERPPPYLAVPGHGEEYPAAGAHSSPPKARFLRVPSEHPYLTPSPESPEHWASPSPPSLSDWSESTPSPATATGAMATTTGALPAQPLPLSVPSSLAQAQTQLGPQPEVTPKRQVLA

[10] = probe aEGFR binding to arrayed compounds – biochemical, biotinylated probe, 635/667 nm fluorescence, primary screen (AID 1097); conditions: small-molecule microarray, higher = more signal;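 note: probe is a biotinylated anti-EGFR antibody binding compounds printed on slides; score combines fluorescence near 667 nm and signal to noise of each spot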
[11] = tested on: Plasmodium falciparum Sir2 (PF13_0152, Sir2A); experiment: Plasmodium falciparum Sir2A binding compounds – biochemical, small-molecule microarray, 635 nm fluorescence, primary screen (AID 1098); conditions: fluorescence 635 nm, higher = more signal;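 note: score merges spot fluorescence intensity with its signal-to-noise ratio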
[12] = probe aDKK1 binding to arrayed compounds – biochemical, biotinylated probe, 635/667 nm fluorescence, primary screen (AID 1099); conditions: small-molecule microarray, higher = more signal;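 note: score merges 667nm spot fluorescence with signal to noise across triplicate slides; reference of the scale not given here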
[13] = probe aCHRDL2 binding to arrayed compounds – biochemical, biotinylated probe, 635/667 nm fluorescence, primary screen (AID 1100); conditions: small-molecule microarray, higher = more signal
[14] = change in splice reporter luminescence, either direction, cell-based, HEK293, spliceosome inhibition project, primary screen (AID 1101); conditions: HEK293 splicing luciferase reporter, 24 h, higher = more signal, called active from +8 up or from −8 down;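 note: HEK293 cells carrying a splicing-competent luciferase reporter gene; test concentration not given here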
[15] = target: Fibroblast growth factor 10 (Homo sapiens) (UniProt O15520); experiment: compounds binding fibroblast growth factor 10 – biochemical, small-molecule microarray, 635 nm fluorescence, primary screen (AID 1102); conditions: FGF10 binding, fluorescence 635 nm, higher = more signal
Chain of Fibroblast growth factor 10 (Homo sapiens) (O15520 whole entry, looked up): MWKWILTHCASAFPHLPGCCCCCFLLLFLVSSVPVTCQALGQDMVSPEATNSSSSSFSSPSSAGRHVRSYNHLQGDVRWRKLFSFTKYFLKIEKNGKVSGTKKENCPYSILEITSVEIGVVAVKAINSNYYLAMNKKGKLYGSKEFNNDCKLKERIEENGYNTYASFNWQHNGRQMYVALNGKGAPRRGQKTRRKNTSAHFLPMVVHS

[16] = tested on: glycogen synthase kinase-3 (GSK3A per assay name; protocol says GSK3B); experiment: compounds binding glycogen synthase kinase-3 – biochemical, small-molecule microarray, 635 nm fluorescence, GSK3A, primary screen (AID 1103); conditions: fluorescence 635 nm, higher = more signal; note: the record names both GSK3A and GSK3B
[17] = target: Epidermal growth factor receptor (Homo sapiens) (UniProt P00533); experiment: compounds binding epidermal growth factor receptor – biochemical, small-molecule microarray, 635 nm fluorescence, primary screen (AID 1104); conditions: EGFR binding, higher = more signal;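 note: score merges 667 nm emission intensity with spot signal to noise over triplicate slides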
Chain of Epidermal growth factor receptor (Homo sapiens) (P00533 whole entry, looked up): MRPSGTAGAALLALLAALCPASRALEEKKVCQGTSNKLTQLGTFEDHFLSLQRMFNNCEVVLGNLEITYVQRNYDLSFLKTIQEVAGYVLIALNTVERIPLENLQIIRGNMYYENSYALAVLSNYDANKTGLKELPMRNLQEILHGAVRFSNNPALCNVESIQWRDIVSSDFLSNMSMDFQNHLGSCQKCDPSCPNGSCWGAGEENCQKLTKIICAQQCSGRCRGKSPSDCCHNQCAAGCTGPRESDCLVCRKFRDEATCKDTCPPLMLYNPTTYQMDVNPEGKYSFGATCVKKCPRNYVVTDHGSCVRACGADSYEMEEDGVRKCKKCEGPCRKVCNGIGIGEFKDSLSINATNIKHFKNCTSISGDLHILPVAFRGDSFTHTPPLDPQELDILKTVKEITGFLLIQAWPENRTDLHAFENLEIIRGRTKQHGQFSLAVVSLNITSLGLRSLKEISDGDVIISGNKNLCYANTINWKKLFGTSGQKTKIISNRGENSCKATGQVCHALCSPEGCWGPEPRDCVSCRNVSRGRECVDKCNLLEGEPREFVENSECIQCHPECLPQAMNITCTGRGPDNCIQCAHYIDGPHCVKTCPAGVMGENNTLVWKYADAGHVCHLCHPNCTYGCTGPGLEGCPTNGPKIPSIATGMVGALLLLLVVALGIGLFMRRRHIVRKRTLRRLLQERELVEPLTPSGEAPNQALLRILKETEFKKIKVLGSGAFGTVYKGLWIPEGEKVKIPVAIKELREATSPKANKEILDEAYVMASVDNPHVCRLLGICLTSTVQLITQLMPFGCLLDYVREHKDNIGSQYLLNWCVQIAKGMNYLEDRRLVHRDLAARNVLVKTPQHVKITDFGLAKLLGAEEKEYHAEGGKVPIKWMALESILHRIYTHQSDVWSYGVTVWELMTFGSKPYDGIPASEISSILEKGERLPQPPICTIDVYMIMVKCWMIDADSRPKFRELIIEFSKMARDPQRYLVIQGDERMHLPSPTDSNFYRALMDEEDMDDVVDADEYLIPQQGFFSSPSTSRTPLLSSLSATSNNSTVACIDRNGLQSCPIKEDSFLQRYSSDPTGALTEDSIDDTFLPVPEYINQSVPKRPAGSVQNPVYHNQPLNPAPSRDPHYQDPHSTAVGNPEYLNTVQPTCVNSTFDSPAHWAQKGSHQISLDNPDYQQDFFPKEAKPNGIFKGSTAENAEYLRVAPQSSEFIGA

[18] = target: Follistatin-related protein 3 (Homo sapiens) (UniProt O95633); experiment: compounds binding follistatin-related protein 3 – biochemical, small-molecule microarray, 635 nm fluorescence, primary screen (AID 1105); conditions: FSTL3 binding, higher = more signal;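 note: score merges emission near 667 nm and signal to noise per printed spot across three slides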
Chain of Follistatin-related protein 3 (Homo sapiens) (O95633 whole entry, looked up): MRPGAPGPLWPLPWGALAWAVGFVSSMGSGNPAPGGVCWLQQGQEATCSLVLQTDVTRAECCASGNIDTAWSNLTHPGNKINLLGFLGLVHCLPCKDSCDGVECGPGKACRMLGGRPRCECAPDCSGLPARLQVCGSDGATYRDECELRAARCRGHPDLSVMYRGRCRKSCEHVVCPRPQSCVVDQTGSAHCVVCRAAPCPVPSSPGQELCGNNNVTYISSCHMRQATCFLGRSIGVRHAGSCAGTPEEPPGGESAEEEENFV

[19] = target: Dickkopf-related protein 1 (Homo sapiens) (UniProt O94907); experiment: small molecules binding DKK1 protein – biochemical, small-molecule microarray, 635 nm fluorescence scan, primary screen (AID 1106); conditions: higher = more signal;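 note: score merges emission near 667 nm with signal to noise over three replicate slides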
Chain of Dickkopf-related protein 1 (Homo sapiens) (O94907 whole entry, looked up): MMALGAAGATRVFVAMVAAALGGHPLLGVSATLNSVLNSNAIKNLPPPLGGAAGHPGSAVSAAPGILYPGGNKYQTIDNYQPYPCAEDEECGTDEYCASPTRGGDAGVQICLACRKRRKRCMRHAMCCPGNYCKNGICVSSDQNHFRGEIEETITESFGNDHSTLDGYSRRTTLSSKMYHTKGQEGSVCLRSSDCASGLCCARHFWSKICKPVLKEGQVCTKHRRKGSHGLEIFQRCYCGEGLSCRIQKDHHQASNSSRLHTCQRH

[20] = tested on: Inhibin beta A chain (activin A); experiment: small molecules binding activin A – biochemical, small-molecule microarray, 635 nm fluorescence scan, primary screen (AID 1107); conditions: INHBA, higher = more signal;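 note: mouse activin A protein probed at 4.33 µg/mL on printed slides; score merges bound-protein fluorescence near 667 nm with spot signal-to-noise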

| Structure (SMILES) | composite z-score [1] | z-score [2] | z-score [3] | z-score [4] | composite z-score [5] | z-score [6] | composite z-score [7] | composite z-score [8] | composite z-score [9] | composite z-score [10] | composite z-score [11] | composite z-score [12] | composite z-score [13] | z-score [14] | composite z-score [15] | composite z-score [16] | composite z-score [17] | composite z-score [18] | composite z-score [19] | composite z-score [20] |
| --- | --- | --- | --- | --- | --- | --- | --- | --- | --- | --- | --- | --- | --- | --- | --- | --- | --- | --- | --- | --- |
| CC1CC/C=C\[C@H]2OC34C=CCN(c5ccc6ccccc6c5)C(=O)[C@H]3N(CCO)C(=O)[C@@H]4C2C(=O)O1 (stereo not given in full) | 0.229 | -0.646 (inactive) | -1.4 (inactive) | -0.764 (inactive) | 2.07 | 0.764 (inactive) | 0.314 | -1.11 | 0.521 | -0.123 | 1.76 | -0.122 | 0.915 | -0.538 (inactive) | -0.681 | -0.844 | -1.13 | -0.391 | -1.02 | 0.838 |
| COc1ccc(C(O)C2C=CC3C(=O)N(C)C(=O)C3N2N(c2ccccc2)c2ccccc2)c2ccccc12 (stereo not given) | 0.474 | 0.388 (inactive) | 0.954 (inactive) | 0.375 (inactive) | -0.124 | -1.27 (inactive) | 0.242 | 0.575 | 0.563 | -0.0283 | 1.42 | 0.464 | 1.04 | 1.04 (inactive) | 0.784 | -0.16 | 0.23 | 1.19 | 0.569 | 1.13 |
| CCCCCCc1nc(-c2ccc(-c3ccc(Cl)c(Cl)c3)o2)cc2c1[Si](C(C)C)(C(C)C)O[C@H]2c1ccccc1 | 0.287 | -0.124 (inactive) | -0.45 (inactive) | -1.35 (inactive) | 0.424 | 0.488 (inactive) | -0.196 | 0.0792 | -0.34 | -0.249 | 0.0593 | -0.294 | 0.0787 | -0.112 (inactive) | -0.515 | -1.26 | -0.287 | -0.737 | 0.0981 | 0.62 |
| COC(=O)C(CC#Cc1ccc2c(c1)[C@]1(C(=O)N2)[C@H](c2ccccc2OCCO)N2[C@H](c3ccccc3)[C@H](c3ccccc3)OC(=O)[C@H]2[C@@H]1C(=O)O)C(=O)OC | 1.57 | 2.46 (inactive) | 0.521 (inactive) | -0.188 (inactive) | 2.37 | 0.871 (inactive) | 0.264 | 0.793 | 0.691 | -0.0032 | 1.49 | 0.666 | 0.0004 | -0.597 (inactive) | 0.738 | 0.93 | 0.28 | 0.356 | 0.278 | 1.04 |
| CCN(CC)c1ccc(N2CC=CC34O[C@@H]5/C=C\CCC(C)OC(=O)C5[C@H]3C(=O)N(CCCCCO)[C@@H]4C2=O)cc1 (stereo not given in full) | -0.895 | 0.026 (inactive) | -1.42 (inactive) | -0.399 (inactive) | -1.3 | -0.374 (inactive) | -0.283 | -0.663 | -0.134 | -0.238 | -1.01 | -0.0549 | 0.288 | 0.292 (inactive) | -0.976 | -1.02 | -0.518 | -0.669 | -0.555 | 0.306 |
| O=C1O[C@H](c2ccccc2)[C@H](c2ccccc2)N2[C@H]1[C@@H](C(=O)N1CCN(c3ncccn3)CC1)[C@]1(C(=O)Nc3ccc(C#CC4=CCCCC4)cc31)[C@H]2c1ccccc1OCCO | 1.53 | 1.08 (inactive) | 0.759 (inactive) | 3.51 (inactive) | 2.65 | 0.071 (inactive) | 0.276 | 0.922 | 1.07 | -0.0493 | 1.7 | -0.14 | 0.259 | -1.14 (inactive) | 1.02 | 1.3 | 0.645 | 1.31 | 0.71 | 1.08 |
| COC(=O)[C@H](Cc1ccccc1)N[C@H](/C=C/C1CC1)[C@@H](O)Cc1ccccc1 | -0.108 | -1.56 (inactive) | -5.75 (inactive) | -0.751 (inactive) | -0.316 | 1.04 (inactive) | -0.279 | 0.195 | -0.469 | -0.178 | -0.111 | -0.351 | 0.327 | -1.16 (inactive) | -0.66 | -1.22 | -0.579 | -0.244 | -0.506 | 0.0419 |
| COC(=O)[C@@]1(Cc2ccc(OC)cc2)[C@H]2c3cc(C(=O)N4CCCC4)n(Cc4nc5ccccc5[nH]4)c3C[C@H]2CN1C(=O)c1ccccc1 | 0.661 | -0.0237 (inactive) | 0.955 (inactive) | 2.07 (inactive) | 3.73 | 0.138 (inactive) | 0.759 | -0.214 | 1.05 | 0.225 | 1.36 | 1.48 | 1.34 | -1.29 (inactive) | 0.77 | 0.54 | 0.206 | 1.05 | -0.49 | 1.28 |
| CCOC(=O)C1=C[C@@H](C(C)C)N(S(=O)(=O)c2ccc(C)cc2)[C@H]1c1ccccc1F | 1.58 | -0.413 (inactive) | 1.51 (inactive) | 7.3 (inactive) | 2.8 | -0.816 (inactive) | 0.142 | 0.351 | 1.06 | 0.0353 | 0.906 | 0.398 | 0.603 | 1.2 (inactive) | 0.668 | 0.791 | 0.6 | 0.965 | 0.336 | 0.442 |
| O=C1C2C=CC(C(O)c3ccc(F)cc3)N(Nc3ccc([N+](=O)[O-])cc3)C2C(=O)N1c1ccccc1 (stereo not given) | 1.35 | 0.099 (inactive) | 1.75 (inactive) | 1.96 (inactive) | 3.27 | -0.848 (inactive) | 0.187 | 0.257 | 1.1 | -0.0435 | 1.38 | 0.343 | 0.839 | 0.516 (inactive) | 0.638 | 1.07 | -0.125 | 0.558 | -0.272 | 0.556 |
